Screening data as filed in PubChem.
SARS PLpro yeast – qHTS of Yeast-based Assay for SARS-CoV PLP; AID 485353, 2010; 330,000 compounds, 0.19% hits; Potency, µM (doses to about 32.9 µM), for inactives: top-dose activity, positive = growth rescue, most hits filed as activators; S. cerevisiae expressing SARS-CoV PLpro, growth rescue; calls by dose curve; note: 0% is about no effect; nearly all actives have a fitted effect of over 55% in size
Pf growth 96h – Primary qHTS for delayed death inhibitors of the malarial parasite plastid, 96 hour incubation. P. falciparum luciferase reporter growth, 96 h. Potency, µM (highest dose often 28.7 µM), for the others: top-dose activity change, negative = inhibition, actives largely listed as inhibitors. 320,000 compounds, 6.9% hits. AID 504834, 2011; note: % is set by controls: 0 for no effect and ±100 for the full control effect
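Plates of compound plus infected erythrocytes (2% hematocrit, 0.05% parasitemia final) incubate 96 hours, 37 C, 5% CO2. Detection reagent added; reduced luminescence from the parasites' luciferase reporter flags inhibition.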
Pf growth 48h – Primary qHTS for delayed death inhibitors of the malarial parasite plastid, 48 hour incubation | P. falciparum luciferase growth in erythrocytes, 48 h | Potency, µM (doses to about 28.7 µM), for the others: top-dose activity change, negative = inhibition, hits mostly inhibitors | 310,000 compounds, 5.9% hits | AID 504832, 2011; note: % is set by controls: 0 for no effect and ±100 for the full control effect
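In quantitative HTS format, infected erythrocytes bearing luciferase-reporter parasites were treated for a single generation at 37 C. Luminescence after adding detection reagent served as the growth measure.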
Sm TGR inh – qHTS Assay for the Inhibitors of Schistosoma Mansoni Peroxiredoxins; Schistosoma mansoni thioredoxin glutathione reductase (TGR), Q962Y6; purified TGR, DTNB reduction, TNB absorbance 405 nm; Potency, µM (titrated, usually from 114 µM), for the others: at the highest dose activity change, negative = inhibition, most hits filed as inhibitors; 360,000 compounds, 3% hits; AID 485364, 2010; note: % is set by controls: 0 for no effect and ±100 for the full control effect; nearly all actives have a fitted effect of over 60% in size
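TGR 20 nM + NADPH 100 uM (dispensed conc.), cpd preinc 15 min RT; start with NADPH (500 uM addition) then DTNB (15 mM addition). Kinetic TNB absorbance, 405 nm filter. Four-parameter Hill fit across titration.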
AmpC no deterg – qHTS Inhibitors of AmpC Beta-Lactamase (assay without detergent); Potency, µM (series often up to 57.1 µM), for inactives: at the highest dose activity change, negative = inhibition, most hits filed as inhibitors; AmpC nitrocefin hydrolysis, absorbance 480 nm, 0.0001% Triton; P00811; 330,000 compounds, 0.52% hits; AID 485341, 2010;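 note: plate controls were no compound for no effect and no enzyme for full effect; nearly all actives have a fitted effect of over 20% in size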
Target sequence (P00811 whole entry, looked up): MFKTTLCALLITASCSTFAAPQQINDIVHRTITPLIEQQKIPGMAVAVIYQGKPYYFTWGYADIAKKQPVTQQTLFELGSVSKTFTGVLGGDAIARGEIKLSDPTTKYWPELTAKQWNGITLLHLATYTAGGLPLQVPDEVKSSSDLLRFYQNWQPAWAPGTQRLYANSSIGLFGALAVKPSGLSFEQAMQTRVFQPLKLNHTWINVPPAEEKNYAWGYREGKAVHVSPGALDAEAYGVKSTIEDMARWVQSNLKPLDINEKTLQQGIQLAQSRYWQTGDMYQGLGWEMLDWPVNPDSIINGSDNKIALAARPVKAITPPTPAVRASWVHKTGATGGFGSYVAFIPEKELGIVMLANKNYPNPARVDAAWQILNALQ
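20 mM phosphate pH 7.0 + 0.01% (detergent screen) or 0.0001% Triton X-100; 5.3 nM AmpC reagent; cpd preinc 15 min RT; nitrocefin (800 uM stock) to start; A480 q20 s × 4 min; Activity was normalised to no-enzyme and no-compound control wells.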
AmpC detergent – qHTS Inhibitors of AmpC Beta-Lactamase (assay with detergent). P00811. AmpC hydrolysis of nitrocefin, absorbance 480 nm, 0.01% Triton. 370,000 compounds, 0.041% hits. Potency, µM (highest dose often 114 µM), for the others: top-dose activity change, negative = inhibition, usual class: inhibitors;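 note: 0% = no-compound wells and -100% = no-enzyme wells; nearly all actives have a fitted effect of over 25% in size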
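AmpC (5.3 nM in the dispensed reagent) in 20 mM phosphate pH 7.0 with 0.01% (detergent screen) or 0.0001% Triton X-100 was preincubated with compounds for 15 min at room temperature. Nitrocefin was then added from an 800 uM solution, and hydrolysis was followed at 480 nm.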
* marks the source's active call; other numbers are inactive results; ? = inconclusive; · = no result shown; [ ] = another dose, or the depositor's remark. Shown are actives, neighbours in structure and some others; about 12% of the full set was active somewhere. Unless noted, calls come from the whole dose curve; as a rule, active = well fitted curve in the direction sought with a large enough effect; inconclusive = small, poorly fitted or top-dose-only effect, or another doubt; inactive = no such curve, though single readings can be large; an effect the other way counts as inactive or inconclusive. Potency is the fitted concentration of half-maximal effect.

SMILES	SARS PLpro yeast	Pf growth 96h	Pf growth 48h	Sm TGR inh	AmpC no deterg	AmpC detergent
c1ccc(CCc2ccccc2-c2nc(-c3cccnc3)no2)cc1	-33.2%	?	13.1µM*	9.2%	20.8%	-1.3%
O=C(CCC1N=C2c3ccccc3N=C(SCC(=O)Nc3ccccc3F)N2C1=O)NCc1ccco1 (configuration not stated)	·	·	·	-0.6%	·	15.7%
Cc1cc(C)c(OCCCCN2CCNCC2)c(C)c1	-1.2%	3.29µM*	?	2.5%	24.5%	4.5%
c1ccc(-c2ccc3[nH]ccc3c2)cc1	0.7%	182.0%	96.5%	2.3%	-14.9%	2.1%
c1ccc(CCN=C2CCCc3c2[nH]c2ccccc32)cc1	-0.6%	91.0%	59.7%	56.2µM*	-24.7%	-1.1%
Cc1cc(N2CCC(C(N)=O)CC2)nc(-c2ccccc2)n1	-0.1%	0.738µM*	·	-0.1%	-3.5%	-11.1%
CCOc1ncccc1C(=O)Nc1cccc(S(=O)(=O)N2CCCCC2)c1	-1.6%	7.38µM*	?	-1.8%	-10.4%	4.7%
O=C(CCc1ccccc1)Nc1ccc(S(=O)(=O)NC2=NCCCCC2)cc1	-3.4%	·	·	·	-15.1%	·
Cc1cc(-c2onc(C)c2C(=O)N/N=C/c2ccccc2)no1	-1.6%	43.6%	-6.1%	0.0%	-6.8%	-2.5%
COc1cc(C2Oc3ccccc3C=C2[N+](=O)[O-])cc(OC)c1OC (configuration not stated)	-20.8%	?	?	31.6µM*	12.6%	-7.7%
Oc1ccccc1C1Nc2cccc3cccc(c23)N1	-10.7%	-7.2%	13.1µM*	17.8µM*	-36.0%	8.8%
COc1cccc2cc(C(C)=O)c(=O)oc12	-2.0%	13.5%	14.3%	-2.9%	-11.2%	?
Cc1ccc(S(=O)(=O)N2CCN(Cc3cc(Br)ccc3O)CC2)cc1	·	·	·	-8.7%	·	-7.9%
O=C(Nc1c(S(=O)(=O)c2ccc(Cl)cc2)csc1Br)c1ccccc1Cl	0.8%	?	?	-1.1%	-21.4%	-0.9%
Oc1ccc(COCc2ccc(F)cc2)c2cccnc12	0.7%	4.15µM*	2.94µM*	35.5µM*	-39.3%	?
COc1cccc(CN2CCNC(=O)C2CC(=O)N(C)C2CCOCC2)c1 (configuration not stated)	-6.4%	-13.6%	19.3%	?	11.6%	-5.5%
Cn1c(C(=O)NCCC2=CCCCC2)cc2c(=O)n3ccccc3nc21	-5.4%	6.57µM*	72.5%	-20.6%	-8.3%	0.1%
CCC1CCCCN1CC(=O)c1c(C)[nH]c2ccccc12 (configuration not stated)	-3.2%	-27.3%	3.6%	44.7µM*	-9.0%	-19.1%
COc1cccc(OC)c1OC(=O)/C=C/c1ccc(C)o1	3.0%	2.0%	-0.9%	35.5µM*	-17.1%	-6.8%
Cc1noc2nc(C(=O)O)nc(N3CCCCC3)c12	·	·	·	-1.9%	·	-2.6%
CCOc1ccc(/C=C/C(O)=C2/C(=O)NC3(C)CC2c2ccccc2O3)cc1OC (configuration not stated)	-1.6%	?	?	-10.0%	0.1%	-8.5%
CC(C)Cn1cc(NC(=O)NCc2cccc(Cl)c2)c2ccccc2c1=O	·	·	·	0.4%	·	13.5%
COc1cc(/C=C(\C#N)c2nc3ccccc3[nH]2)ccc1Oc1ccc([N+](=O)[O-])cn1	1.2%	4.15µM*	5.86µM*	-1.2%	-43.9%	1.3%
COc1ccc(C2=NOC(Cn3nc(C(=O)NCc4ccccc4OC)cc3-c3ccccc3)C2)cc1 (configuration not stated)	5.3%	?	13.1µM*	3.9%	-15.2%	0.8%
COc1cccc(C(=O)O/N=C/c2ccc(Sc3ccc(C)cc3)nc2)c1	17.4%	-0.2%	·	1.2%	-24.0%	6.2%
SMILES	SARS PLpro yeast	Pf growth 96h	Pf growth 48h	Sm TGR inh	AmpC no deterg	AmpC detergent
CCOC(=O)N1CCN(C(=O)Cn2nc(-c3ccc(Cl)cc3)ccc2=O)CC1	9.3%	-10.4%	49.4%	12.2%	159.2%	3.1%
CC(=O)Nc1ccc(S(=O)(=O)NCCC(=O)OCc2csc(CC(=O)Nc3ccccc3C)n2)cc1	-0.6%	?	11.7µM*	0.0%	?	-13.7%
Cc1ccc(CNC(=O)c2cc3c(=O)n4ccccc4nc3n(CC3CCCO3)c2=N)cc1 (configuration not stated)	-6.3%	?	2.62µM*	-11.8%	-8.4%	-5.2%
CC1=C(C(=O)OCc2ccccc2)C(c2ccc(C#N)cc2)NC(=O)N1CCCC(=O)O (configuration not stated)	4.8%	-26.4%	0.7%	-12.9%	-12.2%	?
Clc1ccc(C2Nc3cccc4cccc(c34)N2)cc1Cl	1.7%	-4.8%	?	14.1µM*	-36.7%	?
CC1CN(C2CCN(S(=O)(=O)c3ccc(F)cc3)CC2)CC(C)O1 (configuration not stated)	-4.8%	·	-8.1%	39.8µM*	-4.7%	-5.0%
CCCC(=O)NC1CCCc2c1cnn2-c1ccc(C)c(C)c1 (configuration not stated)	-12.7%	3.29µM*	6.5%	-4.5%	7.1%	-16.2%
O=C(CSc1nnc(Cn2c(=O)sc3ccccc32)n1CCc1ccccc1)N1CCOCC1	1.0%	?	9.28µM*	-8.2%	178.1%	-4.2%
Cc1cc(C)nc(SCc2ccc(C(=O)O)o2)n1	1.7%	?	12.4%	-21.4%	-26.4%	?
Fc1ccccc1OCCCn1ccnc1	-0.3%	299.7%	-3.0%	8.9%	-9.7%	?
